Experimental data published in PubChem BioAssay (NCATS).
Inconclusive results are not listed. Unmarked numbers belong to inactive results. Activity calls are given as the source filed them. Calls follow the shape of the dose curve; as a rule, active = well fitted cell-killing curve with a large enough effect; inconclusive = small, poorly fitted or top-dose-only effect; inactive = no such curve, though single readings can be large or run the other way.

Experiment: qHTS of pediatric cancer cell lines to identify multiple opportunities for drug repurposing: Primary screen for SK-N-MC cells (AID 1347093);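 as to activity change, negative = cytotoxic: plate controls were DMSO neutral control for no effect and bortezomib for full effect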
Conditions: SK-N-MC viability, CellTiter-Glo luminescence, 48 h; series mostly up to 46 µM; activity change, negative = cytotoxic: at the top concentration
Method in brief: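 Metabolically active cells were quantified by ATP-dependent luminescence (CellTiter-Glo, 15 min at room temperature) following 48 h treatment. Cells had been plated at 500-1,000 per well and settled for 5 h beforehand.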
Potency is read from the fitted curve at half-maximal effect.

Row | Compound | Potency | activity change, negative = cytotoxic
1 | C[C@]12CC[C@H]3[C@@H](CCC4=CC(=O)CC[C@@]43C)[C@H]1CC[C@H]2OC(=O)CCC1CCCC1 | 11800 nM (active) | 
2 | c1cc2c(cc1[C@H]1OC[C@H]3[C@H]1CO[C@H]3c1ccc3c(c1)OCO3)OCO2 |  | 18.4%
3 | CC(=O)O[C@@]12CO[C@H]1C[C@H](O)[C@@]1(C)C(=O)[C@H](O)C3=C(C)[C@@H](O)C[C@@](O)([C@@H](OC(=O)c4ccccc4)[C@@H]21)C3(C)C | 1320 nM (active) | 
4 | C[C@@H]1CC[C@@]2(OC1)O[C@H]1C[C@H]3[C@@H]4CC=C5C[C@@H](O[C@@H]6O[C@H](CO)[C@@H](O[C@@H]7O[C@@H](C)[C@H](O)[C@@H](O)[C@@H]7O)[C@H](O)[C@@H]6O[C@@H]6O[C@@H](C)[C@H](O)[C@@H](O)[C@@H]6O)CC[C@]5(C)[C@@H]4CC[C@]3(C)[C@@H]1[C@H]2C | 1320 nM (active) | 
5 | N#C[C@H](O[C@@H]1O[C@H](CO[C@@H]2O[C@H](CO)[C@H](O)[C@H](O)[C@H]2O)[C@H](O)[C@H](O)[C@H]1O)c1ccccc1 | 10500 nM (active) | 
6 | S=C(SSC(=S)N1CCCCC1)N1CCCCC1 | 37.6 nM (active) | 
7 | CC(C)(O)C(=O)Nc1ccc([N+](=O)[O-])c(C(F)(F)F)c1 | 935 nM (active) | 
8 | CC=C(C)C(=O)N[C@@H](c1ccccc1)[C@@H](O)C(=O)O[C@H]1C[C@@]2(O)[C@@H](OC(=O)c3ccccc3)[C@@H]3[C@]4(OC(C)=O)CO[C@@H]4C[C@H](O)[C@@]3(C)C(=O)[C@H](OC(C)=O)C(=C1C)C2(C)C | 1 nM (active) | 
9 | COc1ccc(N(C(=O)Oc2c(C)cccc2C)c2ccnc(Nc3ccc(N4CCN(C)CC4)cc3)n2)c(OC)c1 | 1320 nM (active) | 
10 | CC(N[C@H]1C[C@H]1c1ccccc1)c1ccc2c(c1)OCCO2 (stereo partly drawn) |  | 26%
11 | O=C(N[C@@H](COc1ccc2[nH]c(=O)[nH]c2c1)c1ccccc1)c1cccn(Cc2ccc(F)c(F)c2)c1=O | 18700 nM (active) | 
12 | C[C@@]12OC(=O)[C@]1([C@@H](O)[C@@H]1C=CCCC1)NC(=O)[C@H]2CCCl | 8.3 nM (active) | 
13 | CO/C=C(/C(=O)OC)c1ccccc1Oc1cc(Oc2ccccc2C#N)ncn1 | 17200 nM (active) | 
14 | O=C(Nc1ccncc1)C(=O)c1cn(Cc2ccc(Cl)cc2)c2ccccc12 | 66.2 nM (active) | 
15 | N=c1c2c(-c3ccccc3)c(-c3ccccc3)n(Cc3ccccc3)c2ncn1C1CCC(O)CC1 (stereo not drawn) | 16600 nM (active) | 
16 | CC(=Cc1csc(C)n1)[C@@H]1C[C@H]2O[C@]2(C)CCC[C@H](C)[C@@H](O)[C@@H](C)C(=O)C(C)(C)[C@@H](O)CC(=O)O1 | 1 nM (active) | 
17 | CC[C@@H]1[C@@H](C)O[C@@](O)([C@@H](C)[C@H](O)[C@H](C)[C@H]2OC(=O)C=CC=C[C@@H](C)[C@@H]([C@@H](C)[C@@H](O)[C@H](C)[C@@]3(O)C[C@H](O[C@H]4C[C@H](O)[C@H](O)[C@H](C)O4)[C@H](CC)[C@@H](C)O3)OC(=O)C=CC=C[C@@H]2C)C[C@H]1O[C@H]1C[C@H](O)[C@H](O)[C@H](C)O1 | 372 nM (active) | 
18 | CC(=O)[O][Hg][c]1ccccc1 | 531 nM (active) | 
19 | Cc1ccccc1-n1c(Cn2cnc3c(N)ncnc32)nc2cccc(C)c2c1=O | 20.9 nM (active) | 
20 | CC(C)[C@]12O[C@@H]1[C@@H]1O[C@]13[C@]1(O[C@H]1C[C@@H]1C4=C(CC[C@@]13C)C(=O)OC4)[C@H]2O | 1 nM (active) | 
21 | O=C(Oc1ccc([N+](=O)[O-])cc1)N1CCN(Cc2cccc(Oc3ccccc3)c2)CC1 | 18700 nM (active) | 
22 | Clc1ccccc1C(c1ccccc1)(c1ccccc1)n1cccn1 |  | 23.4%
23 | CC1=C(O)C(=O)C=C2C1=CC=C1[C@@]2(C)CC[C@@]2(C)[C@@H]3C[C@](C)(C(=O)O)CC[C@]3(C)CC[C@]12C | 833 nM (active) | 
24 | COc1cc([C@@H]2c3cc4c(cc3[C@@H](O)C3COC(=O)C32)OCO4)cc(OC)c1O (stereo partly drawn) | 46.9 nM (active) | 
25 | C=CCON=C(C[C@H]1O[C@@H]2O[C@]3(C)CC[C@@H]4[C@H](C)CC[C@@H]([C@H]1C)[C@@]24OO3)[C@H]1O[C@@H]2O[C@]3(C)CC[C@H]4[C@H](C)CC[C@@H]([C@@H]1C)[C@@]24OO3 | 332 nM (active) | 
26 | CC=C(C)C(=O)O[C@H]1C(C)=C2[C@@H]3OC(=O)[C@@](C)(O)[C@@]3(O)[C@@H](OC(=O)CCC)C[C@](C)(OC(C)=O)[C@@H]2[C@@H]1OC(=O)CCCCCCC | 18.7 nM (active) | 
27 | CC(C)(O)C=CC(=O)[C@](C)(O)[C@H]1[C@H](O)C[C@]2(C)[C@@H]3CC=C4[C@@H](C=C(O)C(=O)C4(C)C)[C@]3(C)C(=O)C[C@@]12C | 33.2 nM (active) | 
28 | CCOC(=O)c1c(C(C#N)=CN)c2ccc(Cl)c(Cl)c2n1C | 18700 nM (active) | 
